PLCg1 inh: inhibitors of human phospholipase C gamma1 | P19174 | purified PLC-gamma1, fluorogenic substrate, fluorescence | inhibition, % at 12.2 µM | hit rate 0.84% among 370,000 | AID 720700; in the data active means inhibition above about 9.5%
ADAM10 inh: ADAM10 inhibition, QFRET primary screen; O14672; recombinant ADAM10, EDANS/DABCYL FRET peptide cleavage, 3 h; inhibition, % at 7 µM; hit rate 0.62% among 370,000;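 active means inhibition above a per-campaign cutoff equal to the mean of compounds falling between control-based bounds plus 3 SD, cut at about 20% in these data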
KLK7 zymogen act: proKLK7 (human) activation, primary screen. activation, % at 7 µM. purified proKLK7, EDANS-DABCYL substrate fluorescence; 100% is mature enzyme control, 0% vehicle. hit rate 0.9% among 370,000. P49862;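 active means activation above the mean of all tested compounds plus 3 SD, computed per campaign excluding outliers beyond control limits, cut at about 13% in these data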
HGIII-sPLA2 inh: Blocks human group III sPLA2 activity. hit rate 0.56% among 370,000. QFRET BODIPY PC-A2 liposome hydrolysis, fluorescence. inhibition, % at 12.2 µM;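 active means inhibition above mean plus 3 SD of compounds lying within the high and low control bounds, cut at about 19% in these data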
Target sequence (Q9NZ20 whole entry, looked up): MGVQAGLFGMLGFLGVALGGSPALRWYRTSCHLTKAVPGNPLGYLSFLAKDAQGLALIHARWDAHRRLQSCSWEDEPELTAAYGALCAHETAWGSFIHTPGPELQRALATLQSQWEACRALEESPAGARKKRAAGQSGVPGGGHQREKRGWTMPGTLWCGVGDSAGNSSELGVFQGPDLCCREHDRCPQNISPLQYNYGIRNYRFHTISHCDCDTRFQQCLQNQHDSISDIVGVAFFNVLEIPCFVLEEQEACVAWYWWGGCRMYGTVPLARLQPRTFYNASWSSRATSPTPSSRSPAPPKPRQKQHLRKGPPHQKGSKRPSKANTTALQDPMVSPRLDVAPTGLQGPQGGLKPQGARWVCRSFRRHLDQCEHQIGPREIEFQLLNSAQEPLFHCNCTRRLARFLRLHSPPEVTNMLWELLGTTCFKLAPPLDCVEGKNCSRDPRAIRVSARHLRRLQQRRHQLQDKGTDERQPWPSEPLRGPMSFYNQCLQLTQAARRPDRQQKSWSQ
PLC-beta3 inh: inhibitors of human phospholipase C beta3. Q01970. Purified PLC-beta3, fluorogenic substrate, fluorescence. inhibition, % at 12.2 µM. hit rate 0.18% among 370,000. AID 720704; in the data active means inhibition above about 11%
ADAM17 inh: inhibitors of human ADAM17; P78536; recombinant ADAM17, EDANS/DABCYL FRET peptide cleavage; inhibition, % at 6.95 µM; hit rate 0.83% among 370,000; AID 720648;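 active means inhibition above the mean of compounds lying between control limits plus 3 SD, set per campaign, cut at about 8.5% in these data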
proKLK7 act conf: confirmation of human kallikrein-7 zymogen activators. shares compounds with KLK7 zymogen act. purified proKLK7, EDANS-DABCYL substrate fluorescence; scaled: vehicle 0, mature enzyme 100. activation, % at 7 µM. hit rate 68% among 3,200. AID 686949;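 active means activation, as change over the incubation, above the mean of all tested compounds plus 3 SD, cut at about 13% in these data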
EDANS-DABCYL int: counter-screen for kallikrein-7 activators: EDANS-DABCYL optical interference. shares compounds with KLK7 zymogen act. EDANS-DABCYL substrate fluorescence interference, no enzyme, 4 h; solvent 0%, active enzyme control 100%. activation, % at 7 µM. hit rate 80% among 3,200. AID 686952;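 active means activation above the all-compound mean plus 3 SD, ignoring values outside control-based bounds, cut at about 4.8% in these data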;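 further: value is the 4 h activation minus the activation read at time zero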
A number is an active result; . = inactive; / = no result shown. Rows were chosen to be rich in hits. Some 3.4% of all compounds tested hit in one or more screens of this group.

SMILES	PLCg1 inh	ADAM10 inh	KLK7 zymogen act	HGIII-sPLA2 inh	PLC-beta3 inh	ADAM17 inh	others
CCOC(=O)CC[C@@H]1CC[C@]2(CCCN(Cc3ccccn3)C2)O1	.	.	.	.	.	.
c1ccc2c(c1)[nH]c1cnccc12	.	.	46.3	.	.	.	proKLK7 act conf=17.9;EDANS-DABCYL int=21.5
COC(=O)[C@H]1C[C@@]2(C)c3ccccc3N[C@H]2N1	.	.	.	.	.	.
c1ccc2oc(-c3ccc4c(c3)CNCc3cnnn3-4)cc2c1	.	.	22.0	.	.	.	proKLK7 act conf=18.9;EDANS-DABCYL int=19.1
COCCNC(=O)c1c(N)n(Cc2ccco2)c2nc3ccccc3nc12	.	.	27	.	.	.	proKLK7 act conf=.;EDANS-DABCYL int=.
O=C(c1ccc2c3c(cccc13)CC2)C1CCCN(CC2CC2)C1 (centres undefined)	.	.	43.1	.	.	.	proKLK7 act conf=.;EDANS-DABCYL int=.
Brc1ccccc1	.	.	.	.	11	.
COC(=O)C1=C(c2ccc(F)cc2OCc2ccccc2)C[C@@H]2CC[C@H]1N2C(=O)NCc1ccc2c(c1)OCO2	.	22	.	.	.	.
COc1ccc(N=Nc2c(O)[nH]c(=S)[nH]c2=O)cc1	.	.	.	.	.	.
CN(C)[C@@H]1C(=O)C(C(N)=O)=C(O)[C@@]2(O)C(=O)C3=C(O)c4c(O)cccc4[C@@](C)(O)C3[C@H](O)C12 (some centres undefined)	.	.	.	.	.	.
CCc1nccc2c1[nH]c1ccccc12	.	.	45.6	.	.	.	proKLK7 act conf=47.2;EDANS-DABCYL int=46.1
COc1ccc(Cc2cn(C)c(N)n2)cc1	.	.	.	.	.	.
COc1cc2c(cc1OC)CC[N+](C)=C2	.	.	42.8	.	.	.	proKLK7 act conf=57.7;EDANS-DABCYL int=52.6
O=c1[nH]c2ccccc2n1C1CCN(C(c2cccc3ccccc23)c2nnnn2Cc2ccccc2)CC1 (centres undefined)	.	.	.	.	.	.
CN1CN(c2ccccc2)C2(CCN(CCCSc3ccccc3NC(=O)/C=C/c3ccccc3)CC2)C1=O	.	.	.	.	.	14
Clc1cccc(N2Cc3cc(N4CCOCC4)ccc3-n3nncc3C2)c1	.	.	.	.	.	.
COC(=O)C1=C(c2ccc(F)cc2F)C[C@@H]2CC[C@H]1N2C(=O)NCc1ccc(F)cc1	.	76	.	.	.	.
COC(=O)C1=C(c2ccccc2)C[C@@H]2CC[C@H]1N2C(=O)NCc1ccc(F)cc1	.	.	.	.	.	.
C=CCOC(=O)COc1cc(C)cc2oc(=O)c3c(c12)CCC3	.	.	40.7	.	.	.	proKLK7 act conf=44.2;EDANS-DABCYL int=44.5
Cc1cc(=O)oc2cc(OCC(=O)N3C[C@H]4C[C@@H](C3)c3cccc(=O)n3C4)c(Cl)cc12	.	.	.	.	.	.
COc1cc(C(=O)Nc2ccc(Br)cc2C(=O)c2ccccc2)cc(OC)c1OC	.	.	26	.	.	.
Cc1nccc2c1[nH]c1ccccc12	.	.	36.5	.	.	.	proKLK7 act conf=31.6;EDANS-DABCYL int=36.0
COC(=O)C[C@]1(C(=O)OC)CN(C#N)N(c2ccc(Cl)cc2)C12c1ccccc1-c1ccccc12	.	31	.	.	.	.
CC(c1ccccc1)n1cc(C(=O)NC2CCCC2)nn1 (centres undefined)	.	.	.	.	.	.
N#CCC[C@@H]1CC[C@]2(CCCN(Cc3ccncc3)C2)O1	.	.	.	.	.	.
SMILES	PLCg1 inh	ADAM10 inh	KLK7 zymogen act	HGIII-sPLA2 inh	PLC-beta3 inh	ADAM17 inh	others
COC(=O)C1=C(c2cccc(C#N)c2)C[C@@H]2CC[C@H]1N2C(=O)NCc1cc(C)oc1C(F)(F)F	.	.	.	.	.	.
CC(=O)N1c2ccccc2C(c2ccccc2)=NCC1C(=O)NC1CCCCC1 (centres undefined)	.	.	.	.	.	.
COc1ccc(-c2cc(=NCCCCCC(=O)O)c3cc(C)ccc3o2)cc1	.	.	105.2	.	.	.	proKLK7 act conf=64.3;EDANS-DABCYL int=71.7
CC(C)(C)n1nnnc1C1CN=C(c2ccccc2)c2ccccc2N1 (centres undefined)	.	.	.	.	.	.
c1ccc(CCN2CCC3CCNC3C2)cc1 (centres undefined)	.	.	.	.	.	.
O=C1NC(=O)C(=Cc2cc3c(cc2[N+](=O)[O-])OCO3)C(=O)N1	.	.	14.8	.	.	.	proKLK7 act conf=.;EDANS-DABCYL int=7.9
CCCCn1c(NS(=O)(=O)c2ccccc2)c(C(=O)OCC)c2nc3ccccc3nc21	.	.	.	.	.	.
COCCCn1c(N)c(C(=O)OC(C)COC)c2nc3ccccc3nc21 (centres undefined)	.	.	52	.	.	.	proKLK7 act conf=75;EDANS-DABCYL int=71
O=C1C2CC=CCC2C(=O)N1SC(Cl)(Cl)Cl (centres undefined)	.	.	.	.	.	.
CN1C(=O)N(C)C(=O)C2(Sc3ccccc3C2=O)C1=O	.	.	12.8	.	.	.	proKLK7 act conf=247.1;EDANS-DABCYL int=232.8
CCOC(=O)c1c(N)n(CCN2CCCCC2)c2nc3ccccc3nc12	.	.	154	.	.	.	proKLK7 act conf=29;EDANS-DABCYL int=17
Nc1ccc2ccc3cccc[n+]3c2c1	.	.	94.8	.	.	.	proKLK7 act conf=72.7;EDANS-DABCYL int=66.2
O=C(NCCN1CCC2(CC1)C(=O)NCN2c1ccccc1)c1cccc(F)c1	.	.	.	.	.	.
Cc1cccc(N2C(=O)NC(=O)/C(=C/c3cc4c(cc3[N+](=O)[O-])OCO4)C2=O)c1	.	.	15.9	.	.	.	proKLK7 act conf=75.7;EDANS-DABCYL int=76.4
c1ccc(Cn2nnnc2C2CN=C(c3ccccc3)c3ccccc3N2)cc1 (centres undefined)	.	.	.	.	.	.
COCCCn1c(N)c(C(=O)Nc2ccccc2)c2nc3ccccc3nc21	.	.	.	.	.	.
CC(C)NC(C)C(=O)c1ccc2ccccc2c1 (centres undefined)	.	.	27	.	.	.	proKLK7 act conf=.;EDANS-DABCYL int=8.3
Cc1cc(O)c2c(c1)C(=O)[C@@]13C(=C2O)C(=O)[C@H]2C(O)[C@@H]1[C@H]1C(O)[C@@H]3C(=O)C3=C(O)c4c(O)cc(C)cc4C(=O)[C@@]312 (some centres undefined)	.	.	.	.	.	.
O=c1ccc2cc(O[C@@H]3O[C@@H](CO)[C@H](O)[C@@H](O)[C@@H]3O)c(O)cc2o1	.	.	65	.	.	.	proKLK7 act conf=77;EDANS-DABCYL int=84
O=C(c1ccc2c3c(cccc13)CC2)C1CCCN(Cc2ncc[nH]2)C1 (centres undefined)	.	.	.	.	.	.
